HTT ATP protect: Huntington cell model cytoprotection by ATP luminescence; 0.14% of 230,000 active; AID 1471; PC12 HTT-Q103 induced, cytoprotection, ATP luminescence, 40 h; Potency, µM (top dose mostly 56.4 µM), inactives show cytoprotection (ATP increase), hits mostly activators; note: potency is the fitted concentration of half-maximal effect; % of control where 0% means no effect; nearly all actives have a fitted effect of over 45% in size
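Quantitative HTS on tebufenozide-induced (100 nM) PC12 cells expressing HTTQ103 exon 1–GFP; compounds tested as a concentration series; survival measured via cellular ATP.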
HPGD block: inhibitors of human 15-hydroxyprostaglandin dehydrogenase (HPGD); P15428; purified HPGD, NADH fluorescence kinetic, PGE2 substrate; Potency, µM, for inactives: top-dose activity change, negative = inhibition, most hits filed as inhibitors; 4.3% of 150,000 active; AID 894; active = well fitted inhibition curve with a large enough effect, not every such curve was filed as active; inconclusive = small, poorly fitted or top-dose-only effect, or another doubt; inactive = no such curve, though single readings can be large or run the other way; note: potency is the fitted concentration of half-maximal effect; % is set by controls: 0 for no effect and ±100 for the full control effect
Target sequence (P15428 whole entry, looked up): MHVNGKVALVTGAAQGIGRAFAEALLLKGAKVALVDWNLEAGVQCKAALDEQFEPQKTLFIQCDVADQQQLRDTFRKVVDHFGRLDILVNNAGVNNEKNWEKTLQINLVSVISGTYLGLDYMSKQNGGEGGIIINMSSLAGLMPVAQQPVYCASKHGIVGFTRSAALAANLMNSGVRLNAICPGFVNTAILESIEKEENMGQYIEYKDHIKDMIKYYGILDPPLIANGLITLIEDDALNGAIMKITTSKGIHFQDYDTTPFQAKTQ
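NADH formation kinetics: reaction with 30 uM PGE2 and 1 mM NAD+ (final), 20 nM enzyme, Tris-HCl pH 8 with Tween 20, after 15 min compound preincubation at room temperature. Fluorescence change, last versus first of five reads.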
ALDH1A1 inh: blocks purified human ALDH1A1 activity; Purified ALDH1A1, NADH fluorescence, propionaldehyde substrate; Potency, µM (highest dose often 75.3 µM), without a hit: top-dose activity, negative = inhibition, hits mostly inhibitors; 7.3% of 220,000 active; AID 1030; active = well fitted inhibition curve with a large enough effect, not every such curve was filed as active; inconclusive = small, poorly fitted or top-dose-only effect, or another doubt; inactive = no such curve, though single readings can be large or run the other way;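 note: potency is the fitted concentration of half-maximal effect; plate controls were no enzyme wells and a reference inhibitor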
HTT aggregate: inhibitors of mutant huntingtin aggregate formation in PC12 cells | PC12 HttQ103-GFP aggregates, Acumen cytometry, 40 h | Potency, µM (series often up to 46.1 µM), for the others: at the highest dose activity change, negative = inhibition, most hits filed as inhibitors | 1.1% of 220,000 active; note: potency is the fitted concentration of half-maximal effect; % is set by controls: 0 for no effect and ±100 for the full control effect; nearly all actives have a fitted effect of over 60% in size
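Aggregate formation scored by laser-scanning cytometer (488 excitation, 500–530 emission) in lysed PC12 cells expressing Q103-GFP after 100 nM tebufenozide induction; library tested in dose series, with ATPLite reagent added in the multiplex.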
PNC inhibitor: blocks assembly of the perinucleolar compartment. activity change (PNC), negative = inhibition, % at 10 µM. 3.1% of 140,000 active. PC3M PTB-GFP, PNC prevalence imaging, 16 h; hits give low values. AID 2417;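 active = readout at or below -70, meaning at least 70% loss of cells showing the perinucleolar compartment, a nuclear body marking cancer cells; inconclusive = readout between -30 and a set limit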;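 note: plate controls were DMSO wells for no effect and camptothecin positive control wells for full effect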
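Compounds are pinned in duplicate onto adhered PC3M cells stably expressing GFP-tagged PTB and incubated 16 h at 37 C. Cells are then fixed, nuclei stained with Hoechst, and PNC-positive cells counted.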
RGS12 GoLoco inh-1: inhibitors of human Gai1-RGS12 GoLoco interaction (red fluorophore); Potency, µM (titrated, usually from 61.6 µM), inactives show top-dose activity, negative = inhibition, usual class: inhibitors; 0.44% of 230,000 active; AID 880; P63096; Gai1:RGS12 GoLoco peptide FP, rhodamine, 10 min; active = well fitted inhibition curve with a large enough effect, not every such curve was filed as active; inactive = no such curve, though single readings can be large or run the other way; note: potency is the fitted concentration of half-maximal effect; % is set by controls: 0 for no effect and ±100 for the full control effect; nearly all actives have a fitted effect of over 30% in size
RGS12 GoLoco inh-2: disrupts Gai1 binding to human RGS12 GoLoco peptide. shares compounds with RGS12 GoLoco inh-1. 50% of 110 active. Gai1/rhodamine-RGS12 GoLoco peptide fluorescence polarization. Potency, µM (top dose mostly 57.1 µM), inactives show at the highest dose activity, negative = inhibition, actives largely listed as inhibitors. AID 2390
* marks the source's active call; other numbers are inactive results; u = inconclusive; x = no result given; ! = repeats disagree; [ ] = remark or other dose. A selection: hits, their analogues and other compounds. The true share with any hit is near 11%. Unless noted, calls come from the whole dose curve; as a rule, active = well fitted curve in the direction sought with a large enough effect; inconclusive = small, poorly fitted or top-dose-only effect, or another doubt; inactive = no such curve, though single readings can be large; an effect the other way counts as inactive or inconclusive.

SMILES	HTT ATP protect	HPGD block	ALDH1A1 inh	HTT aggregate	PNC inhibitor	RGS12 GoLoco inh-1	others
CCC(C)N1CCN(C(=O)Cc2ccccc2)CC1 (centres undefined)	3%	3%	-7%	8%	15	-3%
N[C@@H](Cc1cc(I)c(O)c(I)c1)C(=O)O	-16%	-8%	11µM*!	8%	-1	3.2µM*!	RGS12 GoLoco inh-2=u
CCCC[N+]12CCC(CC1)C(=C(c1ccccc1)c1ccccc1)C2	17%[10 µM]	2%	5%	u	-17	7.9µM*	RGS12 GoLoco inh-2=16µM*
COc1cccc2c1C(=O)c1c(O)c3c(c(O)c1C2=O)C[C@@](O)(C(=O)CO)C[C@@H]3O[C@H]1C[C@H](N)[C@H](OC2CCCCO2)[C@H](C)O1 (some centres undefined)	-80%	x	x	4µM*	x	x
C[N+]12CCC(CC1)C(C#N)(N1CCOCC1)C2 (centres undefined)	1%	-2%	3%	-2%	40	2.2µM*	RGS12 GoLoco inh-2=u
CC(O)CCl (centres undefined)	-1%	1%	22%	x	x	0%
Cc1nc2ccccc2c(=O)n1-c1cccc(O)c1	-8%	7%	-2%	-3%	-107*	4%
O=c1[nH]cc(F)c(=O)[nH]1	-161%	-4%	3%	u	-115*	11%
S=C(c1ccc(Cl)cc1)N1CCOCC1	-14%	22µM*	u	-8%	22	-2%
Cc1c(C(=O)NCCC2=CCCCC2)oc2ccc(S(=O)(=O)N3CCC4(CC3)OCCO4)cc12	8%[10 µM]	-18%	22µM*	u	u	-2%
C[C@@]12CC[C@H]3[C@@H](CCC4=C(O)C(=O)CC[C@]43C)[C@H]1CCC2=O	7%[1.9 µM]	x	x	x	x	x
CCN1C(=O)C(=C/C=C/c2ccco2)C(=O)N(CC)C1=S	-11%[10 µM]	11µM*	1.3µM*	u	-1	-55%
CNc1ccc2oc(C[C@@H]3OC4(CC[C@@H]3C)O[C@H](C(C)C(=O)c3ccc[nH]3)[C@H](C)C[C@H]4C)nc2c1C(=O)O (some centres undefined)	x	-19%	u	x	x	4%
C[As+](C)(c1ccc(Br)c([N+](=O)[O-])c1)c1ccc(Br)c([N+](=O)[O-])c1.O=[N+]([O-])O	1%[10 µM]	-2%	32%[13.5 µM]	x	x	2%[14.2 µM]
NC(N)=Nc1ccc2[nH]c3c(c2c1)C[C@@]1(O)[C@H]2Cc4ccc(O)c5c4[C@@]1(CCN2CC1CC1)[C@H]3O5	x	3.2µM*	1.6µM*	x	x	2.8µM*	RGS12 GoLoco inh-2=7.9µM*
CCOC(=O)c1c(C)n(Cc2ccccc2)c2ccc(OCC(O)Cn3nc(C)nc3C)cc12 (centres undefined)	-13%[10 µM]	-17%	1%	9%	-24	10%
c1ccc(C2(c3ccccc3)CC2C2=NCCN2)cc1 (centres undefined)	-12%	x	x	4%	x	x
O=C(Oc1ccccc1)N1CCC2(CCN(Cc3nccs3)CC2)CC1	-18%	-1%	-10%	x	x	4%
CN1C(=O)C(=Cc2ccc(N3CCCCCC3)cc2)C(=O)N(C)C1=O	-9%[10 µM]	x	0.11µM*	-1%[9.22 µM]	x	21%
Cc1cc(C=C2C(=O)N(C)C(=S)N(C)C2=O)c(C)n1-c1ccncc1	11%[10 µM]	x	u	-24%[9.22 µM]	x	42%
C[C@H](N[C@@H](C)CCc1ccccc1)[C@H](O)c1ccc(O)cc1	17%[1.9 µM]	x	x	x	x	x
Cc1cc2c(s1)NC(=O)CN=C2c1cccs1	-1%[10 µM]	25µM*	u	14%	-21	13%
C=C1C(O)(c2ccccc2)C2CC[N+]1(C)CC2 (centres undefined)	0%	-4%	8%	2%	-13	10µM*	RGS12 GoLoco inh-2=u
COc1ccc(/C=C2/C(=O)NC(=S)N(C3CC3)C2=O)cc1CN1C(=O)c2ccccc2C1=O	27%[10 µM]	14µM*	20µM*	23%	-8	26%

Compound activity deposited in PubChem by National Center for Advancing Translational Sciences (NCATS).
